RORgamma inh: ROR gamma (mouse) transcription inhibition; P51450; Drosophila S2 Gal4-RORgamma UAS-luciferase reporter, 20 h; Potency, µM (top dose mostly 53.6 µM), for the others: at the highest dose activity change, negative = inhibition, actives largely listed as inhibitors; 310,000 compounds, 5.4% hits; AID 2551; also: % is scaled to controls: 0 for no effect and ±100 for the full control effect; nearly all actives have a fitted effect of over 60% in size
Target sequence (P51450 whole entry, looked up, the tested form may be a part): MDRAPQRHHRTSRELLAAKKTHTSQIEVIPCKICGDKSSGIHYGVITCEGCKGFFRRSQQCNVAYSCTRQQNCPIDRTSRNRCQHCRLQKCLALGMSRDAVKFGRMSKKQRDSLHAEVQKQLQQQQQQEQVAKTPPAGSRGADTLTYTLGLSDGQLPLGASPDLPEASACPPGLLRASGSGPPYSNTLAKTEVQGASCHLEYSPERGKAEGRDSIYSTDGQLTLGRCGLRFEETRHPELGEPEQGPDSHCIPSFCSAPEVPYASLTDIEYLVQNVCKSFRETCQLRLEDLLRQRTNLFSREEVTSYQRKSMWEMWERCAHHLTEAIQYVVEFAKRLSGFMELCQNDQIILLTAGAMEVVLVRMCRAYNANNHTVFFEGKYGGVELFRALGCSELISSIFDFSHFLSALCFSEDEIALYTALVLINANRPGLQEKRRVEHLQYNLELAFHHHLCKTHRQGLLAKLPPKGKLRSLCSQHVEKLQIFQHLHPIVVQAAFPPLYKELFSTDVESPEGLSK
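A Gal4/UAS one-hybrid system in insect cells: metallothionein-promoter Gal4–ROR gamma fusion plus Photinus luciferase reporter. Copper sulfate 700 uM final, 20 hr ambient incubation, luminescent detection after 10 min with reagent.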
SW480 rereplic: DNA re-replication induction in SW480 cells | SW480 DNA re-replication, Hoechst DNA content imaging, 48 h | Potency, µM (highest dose often 46.1 µM), for inactives: at the top dose re-replication activation, hits mostly activators | 340,000 compounds, 1.8% hits | AID 624297; also: % of control where 0% means no effect; nearly all actives have a fitted effect of over 55% in size
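DNA re-replication was detected as more nuclei of elevated Hoechst intensity after 48 hr exposure to compound (23 nL pinned per well of 250 cells).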
ELG1 DNA repair: inhibitors of ELG1-dependent DNA repair in HEK293T cells; HEK293T ELG1-luciferase reporter, luminescence, 16 h; DNA damage induced by 5-fluorouridine; Potency, µM (series often up to 46.1 µM), for the others: top-dose activity change, negative = inhibition, most hits filed as inhibitors; 330,000 compounds, 2.3% hits; AID 504467; also: % is scaled to controls: 0 for no effect and ±100 for the full control effect; nearly all actives have a fitted effect of over 55% in size
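DMSO vehicle served as the neutral condition. Each well held 2,000 cells given 5-fluorouridine plus compound; after 16 hr at 37 °C/5% CO2, ONE-Glo was added and luciferase measured 30 min later.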
VP16 counter: Gal4-VP16 reporter inhibition counter-screen | 310,000 compounds, 3.5% hits | Drosophila S2 Gal4-VP16 UAS-luciferase, luminescence, 20 h | Potency, µM (series often up to 53.6 µM), for the others: top-dose activity, negative = inhibition, most hits filed as inhibitors | AID 2546;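 also: Gal4-VP16 expression switched on by copper sulfate through the metallothionein promoter; % is scaled to controls: 0 for no effect and ±100 for the full control effect; nearly all actives have a fitted effect of over 50% in size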
MCF10A rerep: DNA re-replication induction in MCF 10a cells. MCF 10A DNA re-replication, Hoechst nuclear intensity, 48 h. Potency, µM (top dose mostly 46.1 µM), without a hit: top-dose activity, positive = re-replication, most hits filed as activators. 350,000 compounds, 2.9% hits; also: % of control where 0% means no effect; nearly all actives have a fitted effect of over 50% in size
Active calls of the source: *; ? = inconclusive; nt = not tested or not shown; ! = not confirmed by another sample; [ ] = dose if it differs, or a comment. The list is not random: actives were taken first. Their share in the collection is about 10%. Calls follow the shape of the dose curve; as a rule, active = well fitted curve in the direction sought with a large enough effect; inconclusive = small, poorly fitted or top-dose-only effect, or another doubt; inactive = no such curve, though single readings can be large; an effect the other way counts as inactive or inconclusive. Potency is read from the fitted curve at half-maximal effect.

SMILES	RORgamma inh	SW480 rereplic	ELG1 DNA repair	VP16 counter	MCF10A rerep
c1ccc(N2CC[C@@]3(CCCNC3)C2)cc1	-1.6%	nt	nt	1.6%	nt
Cn1c(O)c(C=Nc2ccccc2)c(=O)n(C)c1=O	1.7%	0.0%	7.0%	-3.8%	-8.7%
Cc1ccc(O)c(C(CCN(C(C)C)C(C)C)c2ccccc2)c1 (configuration not stated)	-12.3%	nt	nt	4.3%	nt
COCCCn1c(-c2ccc(OC)cc2)cc(C(=O)NC2CCCCCCC2)c1C	-15.1%[10 µM]	?	23.1µM*	-26.6%	?
Clc1cccc(/C=N\Nc2nccs2)c1	11.2µM*	-1.9%	?	?	5.8µM*
N#CC(O)c1ccccc1 (configuration not stated)	17.5%	nt	nt	-6.0%	nt
Cc1ccc(N2C(=O)NC(=O)/C(=C\C=C\c3ccco3)C2=O)cc1C	12.6µM*	?	?	7.08µM*	5.8µM*
O=C(N/N=C/c1c(O)n(CCC2=CCCCC2)c(=S)[nH]c1=O)c1ccccc1	5.01µM*	?	?	?	?
O=[N+]([O-])c1cc(O)c(O)c([N+](=O)[O-])c1	22.4µM*	-3.0%	10.9%	-7.0%	?
CN1C(=O)NC(=O)/C(=C\C=C\c2ccccc2[N+](=O)[O-])C1=O	10µM*	14.6µM*	?	?	?
Cc1cccc(N2C(=O)NC(=O)/C(=C/c3ccc([N+](=O)[O-])o3)C2=O)c1	4.0%	-18.5%	1.5%	?	5.9%
CC12CCC3C4CCC(=O)C(O)=C4CCC3C1CCC2OC(=O)CCC1CCCC1 (configuration not stated)	1.9%	-3.6%	nt	0.8%	1.7%
CCCCNC(=O)c1c(N)n(CCCOC)c2nc3ccccc3nc12	-27.4%	2.06µM*	?	-11.0%	10.3µM*
C[C@]12CC[C@@H]3c4cc(O)c(O)cc4CC[C@H]3[C@@H]1CC[C@@H]2O	12.6µM*	?	nt	?	25.9µM*
O=C(Nc1ccccc1F)Oc1cccc(OC(=O)Nc2ccccc2F)c1	39.6%	2.5%	?	-4.7%	11.9%
OC(c1cccc(Cl)c1)(c1cccc(Cl)c1)C1CN2CCC1CC2 (configuration not stated)	6.31µM*	6.9%	?	11.2µM*	?
COc1ccc(C(=O)CN2CCCCC2)cc1	2.1%	2.5%	?	-21.8%	-1.8%
CC1CCN(C(CC(=O)c2ccccc2)C(=O)c2ccccc2)CC1 (configuration not stated)	nt	6.51µM*	nt	nt	3.66µM*
C[C@]12CC[C@H](N)CC1=CCC1C2CC[C@@]2(C)C1CC[C@@H]2O (some centres not stated)	nt	18.4µM*	16.4µM*	nt	?
Cc1cc2c(cc(C(=O)N3CCC(C(=O)NC4CCCC4)CC3)n2Cc2c(F)cccc2Cl)o1	-17.6%	-0.1%	23.1µM*	-4.7%	10.9%
COc1ccccc1OP(=O)(Nc1ccc(Br)cc1)Oc1ccccc1OC	?	22.8%	?	-22.9%	21.5%
O=C(O)c1ccc(-[n+]2c(-c3ccccc3)cc(-c3ccccc3)cc2-c2ccccc2)cc1	nt	-8.4%	-6.0%	nt	-5.1%
CC12CCC(O)CC1CCC1C2CCC2(C)C(C3=CC(=O)OC3)C(O)CC12O (configuration not stated)	nt	23.1µM*	nt	nt	2.06µM*
Cc1ccc(NS(=O)(=O)c2c(F)cc(F)c(Cl)c2F)cc1S(=O)(=O)N1CCOCC1	nt	?	-7.7%	nt	2.3%
O=C1C=CC(=O)C(Cl)=C1	11.2µM*	nt	nt	?	nt
SMILES	RORgamma inh	SW480 rereplic	ELG1 DNA repair	VP16 counter	MCF10A rerep
O=c1c2ccccc2nc(-c2ccccc2F)n1-c1ccccc1	-1.8%	2.8%	-8.0%	1.5%	-1.2%
CCOC(=O)C1(c2ccccc2)CCN(CCC(C#N)(c2ccccc2)c2ccccc2)CC1	38.0%	2.82µM*	nt	-1.2%	?
CCc1ccc(C(=O)NN(C(=O)c2cc(C)cc(C)c2)C(C)(C)C)cc1	-0.6%	nt	nt	-2.1%	nt
NC(CO)Cc1ccccc1 (configuration not stated)	0.9%	nt	nt	-4.4%	nt
C[C@]12[C@H](O)CC3C(CC[C@@H]4C[C@@H](O)CC[C@]34C)[C@@]1(O)CC[C@@H]2C1=CC(=O)OC1 (some centres not stated)	-7.0%	nt	nt	-3.5%	nt
CNC(=O)COC(=O)c1ccc(-c2nc3ccccc3s2)s1	0.501µM*	-0.3%	?	0.316µM*	-8.0%
Cn1c(O)c(/C=N/Nc2ccccc2)c(=O)n(C)c1=O	-33.6%	-17.9%	?	7.4%	6.51µM*
Cc1ccccc1CCNCc1cc2cccc(C)c2[nH]c1=O	?	-6.9%	-14.1%	10µM*	12.7%
CC(C)c1oc(=O)cc2c1[C@@H](O)[C@H]1OC(=O)[C@@]3(C)C[C@@H](O)[C@@H](O)[C@@]2(C)C13 (some centres not stated)	-32.1%	?	?	-17.9%	5.17µM*
CCCCC/C=C\C/C=C\C/C=C\C/C=C\CCCC(=O)NCCO	38.5%	nt	nt	-1.1%	nt
CN(C)CC(C(=O)Cc1ccccc1)c1ccccc1 (configuration not stated)	nt	4.61µM*	nt	nt	13µM*
CCCN1CCC[C@@H]2Cc3cn[nH]c3C[C@H]21	-0.7%	nt	nt	4.2%	nt
CCn1ccnc1CN1CCCC(C(=O)c2ccc(OC)cc2OC)C1 (configuration not stated)	3.55µM*	-4.6%	-0.7%	6.31µM*	6.6%
Cc1cccc(N2C(=O)NC(=O)/C(=C\C=C\c3ccco3)C2=O)c1	-117.0%	?	?	?	14.6µM*
COc1ccc(S(=O)(=O)Nc2ccc3c(c2)CC(=O)N([C@@H](C)CO)C[C@H](C)[C@@H](CN(C)S(=O)(=O)c2ccc(F)cc2)O3)cc1	nt	?	-2.4%	nt	-1.5%
C=CCS(=O)(=O)N1CCC(CCOc2ccccc2)(C(=O)OCC)CC1	16.5%	6.5%	?	10.0%	6.9%
Cc1cc(C(=O)OCC(=O)NC(=O)c2cccn2C)c2ccccc2n1	12.0%	3.7%	?	0.1%	-0.2%
O=C(N/N=C/c1c(O)n(C2CC2)c(=S)[nH]c1=O)c1ccccc1O	5.62µM*	-0.6%	?	7.08µM*	2.1%
C=CCCl	-3.6%	nt	nt	-3.1%	nt
COc1ccc(-c2oc3cc(OC)ccc3c(=O)c2O)cc1	5.01µM*	nt	nt	7.94µM*	nt
CCc1cc(=O)oc2c(C)c(OCC(=O)N3CCC[C@@H]3C(=O)O)ccc12	-20.6%	-0.8%	?	-8.1%	-11.0%
